A selection: hits, their analogues and other compounds. The true share with any hit is near 2.5%.
PRMT1 inh: PRMT1 methyltransferase inhibitors, primary screen, biochemical, fluorescence polarization; Protein arginine N-methyltransferase 1 (Homo sapiens), Q99873; recombinant PRMT1, activity-based probe fluorescence polarization; inhibition, % at 2.79 µM; 1.3% of 370,000 active; AID 652257, 2013;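 active means inhibition above about 21% made by adding two undisclosed values, limit read from the data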
MBD2 DNA inh: inhibitors of MBD2 binding to methylated DNA, primary screen, biochemical, TR-FRET, DNA-binding domain, human. MBD2 binding to methylated oligonucleotide. inhibition, % at 4.4 µM. 0.31% of 370,000 active; in the data active means inhibition above about 13%
Target sequence (Q9UBB5 whole entry, looked up, the tested form may be a part): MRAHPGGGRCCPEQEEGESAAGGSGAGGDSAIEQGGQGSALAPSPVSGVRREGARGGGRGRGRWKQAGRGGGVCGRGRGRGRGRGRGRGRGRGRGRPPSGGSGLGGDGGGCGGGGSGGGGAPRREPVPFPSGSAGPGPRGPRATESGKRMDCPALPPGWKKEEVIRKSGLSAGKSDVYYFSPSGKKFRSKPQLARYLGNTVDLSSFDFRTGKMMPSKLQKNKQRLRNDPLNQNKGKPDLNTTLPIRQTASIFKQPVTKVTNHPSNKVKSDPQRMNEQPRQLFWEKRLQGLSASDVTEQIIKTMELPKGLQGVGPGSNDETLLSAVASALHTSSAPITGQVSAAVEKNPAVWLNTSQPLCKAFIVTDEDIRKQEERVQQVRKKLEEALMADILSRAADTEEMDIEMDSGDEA
LEDGF integ inh: blockers of LEDGF/p75-dependent integrase strand transfer – biochemical, TR-FRET, high throughput, primary screen | 0.64% of 370,000 active | inhibition, % at 3.7 µM | AID 743269, 2014 | TR-FRET IN-LEDGF/p75 DNA integration, Eu/Cy5;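 active means inhibition above the screen-wide mean plus 3 SD, cut at about 13% in these data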;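 further: signal is the Cy5 over europium emission ratio at 671 and 618 nm; 0% = plate median of compound wells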
UHRF1 binding: UHRF1 methylated DNA binding inhibitors, primary screen, counter-screen for MBD2 inhibitor project, biochemical, TR-FRET, human UHRF1, single concentration; E3 ubiquitin-protein ligase UHRF1 (Homo sapiens), Q96T88; UHRF1 binding to methylated oligo; inhibition, % at 4.4 µM; 0.75% of 370,000 active; AID 687016, 2013; in the data active means inhibition above about 21%;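 further: UHRF1 SRA domain binding a hemimethylated CpG hairpin DNA probe; 0% = median of test compound wells and 100% = reference inhibitor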
PRMT1 confirm: PRMT1 methyltransferase inhibitors, confirmation, biochemical, fluorescence polarization, triplicate; 42% of 3,300 active; recombinant His-PRMT1, activity-based probe fluorescence polarization; shares compounds with PRMT1 inh; inhibition, % at 2.79 µM; AID 687036, 2013;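 active means mean inhibition across replicates above the hit cutoff derived for the earlier primary screen, cut at about 22% in these data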
The depositor's hits bear a star.

Screening COc1ccc(C(=O)CC(Nc2ccc([N+](=O)[O-])cc2)c2ccc(Cl)cc2)cc1 (configuration not stated) returned PRMT1 inh 0, MBD2 DNA inh 1, LEDGF integ inh 2 and UHRF1 binding -4.
Screening CCC(C)(C)NC(=O)C(c1cccc(OC)c1OC)N(CCC(C)C)C(=O)CCC(=O)Nc1cc(C)on1 (configuration not stated) returned PRMT1 inh 0, MBD2 DNA inh -2, LEDGF integ inh -6 and UHRF1 binding 2.
Screening CCOC(=O)C1=C(C)N=c2s/c(=C/c3cccc([N+](=O)[O-])c3O)c(=O)n2C1c1ccccc1 (configuration not stated) returned PRMT1 inh 49*, MBD2 DNA inh 6, LEDGF integ inh 11, UHRF1 binding 6 and PRMT1 confirm 41*.
c1ccc2oc(-c3ccc(Nc4nc(N5CCOCC5)nc(N5CCOCC5)n4)cc3)nc2c1 was read as PRMT1 inh -1, MBD2 DNA inh 3, LEDGF integ inh 0 and UHRF1 binding -1.
CC1(C(=O)Nc2ccc3c(c2)OCCO3)CN(S(C)(=O)=O)CC(=O)N1Cc1cccs1 (configuration not stated) was read as PRMT1 inh 3, MBD2 DNA inh 0, LEDGF integ inh -2 and UHRF1 binding -3.
Screening CCOc1ccccc1N1CSC2=C(C#N)C(c3c(OC)ccc4ccccc34)CC(=O)N2C1 (configuration not stated) returned PRMT1 inh 49*, MBD2 DNA inh 1, LEDGF integ inh 2, UHRF1 binding -5 and PRMT1 confirm 70*.
For COc1ccc(N2CC(C(=O)NC3=NCCS3)CC2=O)cc1 (configuration not stated) the results were PRMT1 inh -1, MBD2 DNA inh 1, LEDGF integ inh 4 and UHRF1 binding 0.
For O=C(Nc1nc(-c2ccco2)c(-c2ccco2)s1)c1ccc(F)cc1F the results were PRMT1 inh 34*, MBD2 DNA inh -6, LEDGF integ inh 11, UHRF1 binding -2 and PRMT1 confirm 11.
Screening S=C1NC(c2ccccc2)N2C(=S)NC(c3ccccc3)N12 (configuration not stated) returned PRMT1 inh 16, MBD2 DNA inh -4, LEDGF integ inh -2 and UHRF1 binding 1.
Screening CSc1ncccc1C(=O)OCC(=O)N1CCN(S(=O)(=O)c2ccc(C)cc2C)CC1 returned PRMT1 inh -2, MBD2 DNA inh -2, LEDGF integ inh -2 and UHRF1 binding 0.
Screening O=C(c1c(F)cccc1F)N1CCN(CCOc2ccccc2)CC1 returned PRMT1 inh 2, MBD2 DNA inh 2, LEDGF integ inh -1 and UHRF1 binding 0.
For COC(=O)/C(C#N)=C/c1c(N2CCN(c3ccccc3)CC2)nc2c(C)cccn2c1=O the results were PRMT1 inh 26*, MBD2 DNA inh 6, LEDGF integ inh -3, UHRF1 binding -1 and PRMT1 confirm -6.
O=C(C1CCN(C2CC(=O)N(c3ccc(F)cc3)C2=O)CC1)N1CCOCC1 (configuration not stated) was read as PRMT1 inh 46*, MBD2 DNA inh -1, LEDGF integ inh 1, UHRF1 binding -2 and PRMT1 confirm 3.
Screening O=C(Nc1nnc(CCN2CCCCC2)s1)c1ccccc1 returned PRMT1 inh 3, MBD2 DNA inh 2, LEDGF integ inh 3 and UHRF1 binding 0.
For O=C1N=c2ccccc2=C1c1sc(=S)n(CC2CCCO2)c1O (configuration not stated) the results were PRMT1 inh 0, MBD2 DNA inh -2, LEDGF integ inh 2 and UHRF1 binding 1.
`C=CCOc1ccc(C(=O)/C=C2/C(=O)Nc3ccccc32)cc1` gave PRMT1 inh -5, MBD2 DNA inh 5, LEDGF integ inh 4 and UHRF1 binding -3.
COc1ccc(N2CC(NC(=O)c3cccc4ccccc34)CC2=O)cc1OC (configuration not stated) was read as PRMT1 inh -4, MBD2 DNA inh 0, LEDGF integ inh 5 and UHRF1 binding 5.
`Cc1cc2cc(C(c3nnnn3Cc3ccco3)N3CCCCC3)c(=O)[nH]c2cc1C` (configuration not stated) gave PRMT1 inh 30*, MBD2 DNA inh -3, LEDGF integ inh 10, UHRF1 binding -1 and PRMT1 confirm 8.
CC(C)Sc1nc(SCC(=O)NCc2ccco2)c2c3c(sc2n1)COC(C)(C)C3 was read as PRMT1 inh 31*, MBD2 DNA inh 10, LEDGF integ inh -11, UHRF1 binding 7 and PRMT1 confirm 10.
COc1ccc(/C(O)=C2\C(=O)C(=O)N(Cc3ccco3)C2c2cc(OC)ccc2OC)cc1 (configuration not stated) was read as PRMT1 inh 1, MBD2 DNA inh -1, LEDGF integ inh 1 and UHRF1 binding -7.
For CCCCc1c(O)nc(SCC(=O)c2ccccc2)n(-c2ccccc2OC)c1=O the results were PRMT1 inh 40*, MBD2 DNA inh -2, LEDGF integ inh -1, UHRF1 binding 5 and PRMT1 confirm 14.
CNS(=O)(=O)c1ccc(CNC[C@H]2O[C@@H](n3cc(C)c(=O)[nH]c3=O)C[C@@H]2O)cc1 was read as PRMT1 inh 3, MBD2 DNA inh -1, LEDGF integ inh -1 and UHRF1 binding -1.
Screening O=C(Nc1ccc(C(=O)O)cc1)/C(=C\c1ccco1)NC(=O)c1ccc(Br)o1 returned PRMT1 inh 25*, MBD2 DNA inh 3, LEDGF integ inh 10, UHRF1 binding 10 and PRMT1 confirm -4.
N#Cc1c2nc3ccccc3nc2n2cc(NC(=O)c3ccc(F)cc3)ccc12 was read as PRMT1 inh 41*, MBD2 DNA inh -9, LEDGF integ inh 9, UHRF1 binding -5 and PRMT1 confirm 14.
`O=C(CCc1ccccc1)NN1C(=O)C2C3C=CC(O3)C2C1=O` (configuration not stated) gave PRMT1 inh 57*, MBD2 DNA inh -1, LEDGF integ inh -6, UHRF1 binding -1 and PRMT1 confirm 2.
Cc1ccccc1N1C(=O)c2cccc3c(N(C)CCO)ccc(c23)C1=O was read as PRMT1 inh 71*, MBD2 DNA inh -22, LEDGF integ inh -1, UHRF1 binding -40 and PRMT1 confirm 63*.
For O=C(O)C1Nc2c(C(F)(F)F)ccc(Cl)c2C2C=CCC12 (configuration not stated) the results were PRMT1 inh 33*, MBD2 DNA inh -5, LEDGF integ inh 6, UHRF1 binding -1 and PRMT1 confirm 28*.

Screening results (PubChem)
